This is a sample that favours compounds with a hit; in the whole collection about 0.85% have one here.
GLS inhibitor – qHTS for Inhibitors of Glutaminase (GLS) | Glutaminase kidney isoform, mitochondrial (Homo sapiens), O94925 | GLS enzymatic activity, qHTS titration | Potency, µM (series often up to 45.5 µM), for inactives: at the top dose activity change, negative = inhibition, usual class: inhibitors | 410,000 compounds, 0.21% hits | AID 624170, 2012
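hKGA in 45 mM KH2PO4 (pH 8.2), 0.02% Tween-20 with compound, then 1mM L-Glutamine (stock as added) plus glutamate oxidase/HRP/Amplex red coupling mix. Fluorescence read initially and after 30 min at RT; signal change reflects glutamate formation.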
TDP1 block – qHTS Assay for Inhibitors of Tyrosyl-DNA Phosphodiesterase (TDP1); recombinant TDP1, AlphaScreen DNA substrate cleavage; Potency, µM (top dose mostly 130 µM), without a hit: at the top dose activity change, negative = inhibition, actives largely listed as inhibitors; 350,000 compounds, 0.28% hits; AID 485290, 2010; further: nearly all actives have a fitted effect of over 40% in size
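AlphaScreen read-out: signal falls as enzyme removes the 3' tyrosine-FITC from a 5'-biotinylated DNA oligo (15 nM, 5 min, RT). Enzyme was E. coli-made recombinant Tdp1 at 1 nM, exposed to compound for 15 min beforehand; beads 10 ug/ml, 10 min.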
PGK inhibitor – qHTS Assay to Find Inhibitors of Phosphoglycerate Kinase; Potency, µM (titrated, usually from 57.5 µM), for the others: at the top dose activity change, negative = inhibition, hits mostly inhibitors; PGK/GAPDH coupled, Kinase-Glo luminescence, 60 min; 380,000 compounds, 0.043% hits; further: nearly all actives have a fitted effect of over 60% in size
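Luminescent ATP detection (Kinase-Glo Plus) follows a 60-minute room-temperature incubation, with wells lacking PGK as controls. Buffer: 100 mM TEA (pH 7.6), 5 mM MgCl2, 0.01% Tween-20. Coupling enzyme GAPDH (100 nM final) supplies unstable 1,3-BPG in-well.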
APE1 inh – qHTS Assay for Inhibitors of the Human Apurinic/apyrimidinic Endonuclease 1 (APE1); DNA repair nuclease/redox regulator APEX1 (Homo sapiens), P27695; recombinant APE1, TAMRA/BHQ-2 abasic DNA cleavage fluorescence; Potency, µM (highest dose often 65.8 µM), inactives show top-dose activity change, negative = inhibition, hits mostly inhibitors; 350,000 compounds, 0.35% hits;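 further: plate controls were vehicle for no effect and reference inhibitor for full effect; nearly all actives have a fitted effect of over 55% in size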
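APE1 at 0.75 nM preincubated 15 min at room temperature with compound. Reaction then started with 50 nM double-stranded THF-abasic substrate labelled with TAMRA/BHQ-2, and 525/598 nm fluorescence read kinetically. Activity taken as third-minus-first read difference, normalized to DMSO and NSC13755 controls.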
BLM inh – qHTS Assay for Inhibitors of Bloom's syndrome helicase (BLM) | recombinant BLM DNA unwinding, fluorescence dequenching | Potency, µM (doses to about 56.1 µM), for the others: at the highest dose activity change, negative = inhibition, actives largely listed as inhibitors | 350,000 compounds, 0.2% hits | AID 2528, 2010;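 further: plate controls were vehicle for no effect and no enzyme for full effect; nearly all actives have a fitted effect of over 35% in size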
RECQ1 helicase – qHTS Assay for Inhibitors of RecQ-Like Dna Helicase 1 (RECQ1) | Potency, µM (titrated, usually from 57.3 µM), for the others: at the top dose activity, negative = inhibition, hits mostly inhibitors | 240,000 compounds, 0.54% hits | RECQ1 DNA unwinding, red fluorescence kinetic read | AID 2549, 2010 | ATP-dependent DNA helicase Q1 (Homo sapiens), P46063;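 further: plate controls were vehicle for no effect and no enzyme for full effect; nearly all actives have a fitted effect of over 30% in size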
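50 nM RECQ1T1 preincubated 15 min with compound in Tris pH 8.0 buffer with MgCl2, DTT, Tween-20 and 2.5 ug/ml poly(dI-dC); started with 200 nM TAMRA/BHQ-2 forked duplex and 2 mM ATP. Unwinding read as fluorescence (525/598 nm), two reads 2 h apart.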
* hit, by the source's call; i = inactive; ? = inconclusive; . = no result given; [ ] = remark or other dose. The call rests on the fitted dose curve; in most records, active means well fitted curve in the direction sought with a large enough effect; inconclusive means small, poorly fitted or top-dose-only effect, or another doubt; inactive means no such curve, though single readings can be large; an effect the other way counts as inactive or inconclusive. Unless noted, on the % scale 0 is the no-effect control and ±100 the full control effect; potency means the concentration at half of the fitted maximal effect.

SMILES	GLS inhibitor	TDP1 block	PGK inhibitor	APE1 inh	BLM inh	RECQ1 helicase
OC[C@@H](O)[C@H]1O[C@@H]2O[C@H](C(Cl)(Cl)Cl)O[C@@H]2[C@H]1O	.	.	.	-6%	.	.
ClC1=C(Cl)C(Cl)(C2(Cl)C(Cl)=C(Cl)C(Cl)=C2Cl)C(Cl)=C1Cl	.	-6%	.	11µM*	-8%	?
CCN(CC)C(=O)c1ccc(N(Cc2ccccc2)S(C)(=O)=O)cc1	0%	.	-13%	7%	2%	.
CC1(C)OC(c2ccccc2)=C/C(=C/C=C2C(=O)NC(=S)NC2=O)O1	-21%	12%	?	-11%	22µM*	25µM*
CCCCC/C=C\C/C=C\CCCCCCCC(=O)NCCO	.	9%	.	-2%	8%	-2%
CCN(CC)C(=O)c1ccc2c(c1)C1C=CCC1C(C(=O)O)N2 (centres undefined)	7.1µM*	.	18µM*	15%	-14%	.
CCC(=NCCO)c1c(O)n(-c2ccccc2)c(=O)[nH]c1=O	19%	5%	-7%	-4%	-2%	i
CC/C(=N\Nc1ccccc1)c1c(O)n(-c2ccc(OC)cc2)c(=O)[nH]c1=O	10µM*	10%	-11%	2%	-3%	-4%
O=C1NC(=O)N(Cc2ccc(F)cc2)C(=O)/C1=C\C=C\c1ccco1	0%	.	-10%	?	?	28µM*
ClC1=C(Cl)[C@]2(Cl)[C@@H]3[C@H]4C[C@H]([C@@H]5O[C@H]45)[C@@H]3[C@@]1(Cl)C2(Cl)Cl	.	.	.	4%	.	.
C=C/C=C/CC1=C(C)[C@@H](OC(=O)[C@@H]2[C@@H](/C=C(\C)C(=O)OC)C2(C)C)CC1=O (tested in a mixture with another compound)	-3%	.	.	.	.	.
Cc1cc(C=C2C(=O)N(C)C(=S)N(C)C2=O)c(C)n1-c1cccnc1	?	1%	2%	-4%	18µM*	-4%
C[n+]1c(-c2ccccc2)c2cc(N)ccc2c2ccc(N)cc21	-8%	.	-2%	11µM*	?	.
OCC[n+]1c2ccccc2nc2ccc(N3CCOCC3)cc21	-23%	6%	-13%	-9%	?	13µM*
N.N.N.N.N.N.N.N.N.N.N.N.N.N.O.O.[Cl-].[Cl-].[Cl-].[Cl-].[Cl-].[Cl-].[Ru].[Ru].[Ru]	.	15%[56.1 µM]	.	9%	.	14µM*
CC[C@H](C)[C@H]1O[C@]2(C=C[C@@H]1C)C[C@@H]1C[C@@H](C/C=C(\C)[C@@H](O[C@H]3C[C@H](OC)[C@@H](O[C@H]4C[C@H](OC)[C@@H](O)[C@H](C)O4)[C@H](C)O3)[C@@H](C)/C=C/C=C3\CO[C@@H]4[C@H](O)C(C)=C[C@@H](C(=O)O1)[C@]34O)O2	.	.	.	4%	.	.
O=c1[nH]sc2cc(F)ccc12	7.9µM*	6%	6%	0%	3%	-2%
COc1ccc(OC)c(N2C(=O)NC(=O)/C(=C\c3ccc([N+](=O)[O-])s3)C2=O)c1	10µM*	-2%	-19%	?	16µM*	-21%
CNc1ccc(C(=O)CC(O)CCC(C)C2OC(=O)CC(O)CC(=O)CC(O)CC(O)CC(O)CC(O)CC3(O)CC(O)C(C(=O)OC)C(CC(O[C@@H]4O[C@H](C)[C@@H](O)[C@H](N)[C@@H]4O)/C=C/C=C/C=C/C=C/C=C/C=C/C=C/C2C)O3)cc1 (some centres undefined)	.	.	.	3%	.	.
CN[C@H]1C[C@@H](N)[C@H](O)[C@@H](O[C@@H]2O[C@H](CO)[C@H](O)[C@@H]3OC4(O[C@H]23)O[C@H](C(N)CO)[C@H](O)[C@H](O)[C@H]4O)[C@@H]1O (some centres undefined)	.	.	.	1%	.	.
CCS(=O)(=O)N1N=C(c2cccc(NS(C)(=O)=O)c2)CC1c1ccccc1 (centres undefined)	-2%	7%	4%	-2%	-18%	35µM*
Cc1ccc(N2C(=O)NC(=O)/C(=C/c3ccoc3)C2=O)cc1	9%	3.2µM*	11µM*	1.6µM*	16µM*	13µM*
COc1ccc2c3c1OC1C(O)C=CC4[C@@H](C2)NCC[C@]314 (some centres undefined)	0%[99.4 µM]	.	.	.	.	.
C[C@]12C=CC(=O)C=C1CC[C@@H]1[C@@H]2CC[C@]2(C)OC(=O)CC[C@@H]12	.	.	.	19%	.	.
CCCCCCCC/C=C\CCCCCCCC(=O)OC[C@@H](COP(O)(O)=S)OC	.	.	.	?	?	25µM*
SMILES	GLS inhibitor	TDP1 block	PGK inhibitor	APE1 inh	BLM inh	RECQ1 helicase
O=C1C(I)=CC(=C(c2cc(I)c(O)c(I)c2)c2ccccc2C(=O)O)C=C1I	?	.	.	?	16µM*	.
C[C@]12CC[C@@H]3c4ccc(OC(=O)N(CCCl)CCCl)cc4CC[C@H]3[C@@H]1CC[C@@H]2OP(=O)(O)O	3%	.	.	.	.	.
Oc1c(Cl)cc(Cl)cc1Cl	.	6%	.	-3%	.	?
O=C1NC(=O)N(Cc2ccccc2)C(=O)/C1=C\c1ccco1	-29%	-6%	?	?	?	?
Oc1cc[c]([Hg][Cl])cc1	?	.	.	.	4%	.
Cc1ccccc1-n1c(O)c(/C=C/C=Nc2ccccc2)c(=O)[nH]c1=O	-3%	0%	-3%	-11%	-8%	25µM*
O=C1NC(=O)C(=C/C=C/c2coc3ccc(Br)cc3c2=O)C(=O)N1	.	0%	.	?	-14%	35µM*
O=C1NC(=O)C(=Cc2coc3ccccc3c2=O)C(=O)N1	30%	-2%	.	-1%	-4%	10%
O=C1C(Cl)=C(Cl)C(=O)C(Cl)=C1Cl	.	.	.	40µM*	-11%	?
O=c1[nH]c(=S)[nH]c(O)c1N=Nc1ccc(S(=O)(=O)N2CCOCC2)cc1	6%	20µM*	?	?	-18%	i
Cc1cc(C)cc(N2C(=O)NC(=O)/C(=C\C=C\c3ccco3)C2=O)c1	14%	-2%	-5%	12%	2%	14µM*
